Drawing on the supplement of paper PMC12024424, this text covers growth reduction for seven molecules.

Counter-ions that a name gives are not always drawn.

The test concerns Staphylococcus aureus Sa2 (MRSA, cystic fibrosis isolate). In words: growth reduction vs untreated control (OD550); higher = stronger antibacterial activity. The note with it: 0.1 mM; 24 h. How it is done:
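Single-dose screen of the MedChem Express Drug Repurposing Library (0.1 mM, 1% DMSO) against planktonic MRSA S. aureus Sa2 (CF isolate) in TSB in 96-well plates, 37 °C aerobic, 24 h. Assays were run in triplicate and repeated twice.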
Turning to `Cc1nc(Nc2ccc(F)cc2)nc(N2CCc3ccccc3C2C)c1C` (configuration not stated) [Revaprazan (hydrochloride)], the growth reduction was 93.4%. The result for `COc1ccc(CN2CCN(C(c3ccc(F)cc3)c3ccc(F)cc3)CC2)c(OC)c1OC` [Lomerizine dihydrochloride] reads 100%. The result for `Cc1noc(-c2ccc(-c3ccc(C4(C(=O)O)CC4)cc3)cc2)c1NC(=O)O[C@H](C)c1ccccc1` reads 100%.

For `CN(C)C(=O)/C=C/CNCCOc1ccc(/C(=C(/CC(F)(F)F)c2ccccc2)c2ccc3[nH]nc(F)c3c2)cn1`, the growth reduction turned out to be 100%. In turn, `CCCCCCCCCCCCN1CCCCCC1=O` [Laurocapram] displayed a growth reduction of 100%.

In turn, `CN[C@H]1CN(c2ccc3c(=O)c(C(=O)O)cn(-c4nccs4)c3n2)C[C@@H]1OC` [Voreloxin (Hydrochloride)] yielded a growth reduction of 100%. The result for `CC1(C)CCC2=C(O1)c1ccccc1C(=O)C2=O` [β-Lapachone] reads 100%.
